Measles CPE = protection of cells from measles virus; AID 841; actives 1.5% (n = 140,000); Measles virus-infected cells, CPE protection, absorbance; protection (pct of control), % at 4 µM; in the data active = protection mostly above about 24%, no sharp cut-off; inactive = mostly below about 26%
CYP2C9 inhib = inhibitors of human CYP2C9; inhibition, % at 5 µM; actives 20% (n = 96,000); P11712; AID 777; CYP2C9 Supersomes, luciferin-H conversion, luminescence;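 active = blocking of liver enzyme CYP2C9 beyond about 50% at 5 µM, limit read from the data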
CYP2C19 inh = human CYP2C19 inhibition; actives 21% (n = 96,000); AID 778; CYP2C19 Supersomes, luciferin-H EGE luminescence, 30 min; P33261; inhibition, % at 5 µM;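 active = CYP2C19 inhibition above a set limit at 5 µM in the primary screen, cut at about 50% in these data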
Target sequence (P33261 whole entry, looked up): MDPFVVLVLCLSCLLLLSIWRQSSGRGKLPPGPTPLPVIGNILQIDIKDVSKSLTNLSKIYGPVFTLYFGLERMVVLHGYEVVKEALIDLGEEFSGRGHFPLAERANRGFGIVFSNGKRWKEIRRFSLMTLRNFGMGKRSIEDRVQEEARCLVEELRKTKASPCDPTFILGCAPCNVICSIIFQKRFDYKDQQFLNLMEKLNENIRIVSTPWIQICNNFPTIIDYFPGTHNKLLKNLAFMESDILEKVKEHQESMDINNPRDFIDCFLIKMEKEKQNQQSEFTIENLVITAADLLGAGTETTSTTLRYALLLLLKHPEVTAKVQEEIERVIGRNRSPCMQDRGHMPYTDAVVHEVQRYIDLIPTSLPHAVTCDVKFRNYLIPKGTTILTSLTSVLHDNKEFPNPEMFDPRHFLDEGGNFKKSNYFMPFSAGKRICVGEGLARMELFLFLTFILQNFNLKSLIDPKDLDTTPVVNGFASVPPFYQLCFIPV
CYP2C9 act = activators of human CYP2C9. activation factor at 5 µM. AID 1024. actives 1.4% (n = 96,000). recombinant CYP2C9, luciferin-H conversion, luminescence; hits give high values; factor 1 = untreated enzyme, 0 = blocked;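 active = activation factor of 2 or more for CYP2C9 at a 5 µM dose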
CYP2C19 act = cytochrome P450 2C19 (human) activation; 96,000 tested, under 10 active; AID 1025; activation factor at 5 µM; P33261; recombinant CYP2C19, luciferin-H EGE luminescence; hits give high values; 0 = fully inhibited enzyme, 1 = untreated enzyme;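 active = activation factor of at least 2 at 5 µM in the primary screen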
Of the large screens only hits and unclear results are named; the others gave an inactive call. Most compounds without a hit are left out; they make up all but 22% or so of the library.

O=C(Nc1ncc([N+](=O)[O-])s1)C1CCN(S(=O)(=O)c2cnc[nH]2)CC1	CYP2C9 inhib 97
Cc1ccc(NC(=O)/C(=C\c2cccc(Br)c2)NC(=O)c2ccco2)cc1	none
CCOC(=O)NC(NCCc1ccccc1)(C(F)(F)F)C(F)(F)F	CYP2C9 inhib 53.4, CYP2C19 inh 63.4
CCN(CC)S(=O)(=O)c1cc(C(=O)n2cccn2)c(Cl)cc1Cl	CYP2C19 inh 66, CYP2C9 act 2.3
Cc1cc(C)c2c(=O)[nH]c(SCC(=O)Nc3ccc(N(C)C)cc3)nc2n1	CYP2C9 inhib 58
CCc1ccc(C(=O)CC2(O)C(=O)N(CN3CCOCC3)c3ccccc32)cc1 (stereo unspecified)	none
Cc1ccc(C)c(NC(=O)c2sc(Cl)nc2-c2ccccc2)c1	none
CCN(CC)S(=O)(=O)c1ccc(S(=O)(=O)N2CCCC2C(=O)O)cc1 (stereo unspecified)	none
CCOC(=O)c1ccccc1NS(=O)(=O)c1ccc(C)cc1	CYP2C19 inh 60
Cc1cc(C(=O)Nc2ccc(S(=O)(=O)N3CCCC3)cc2)cs1	Measles CPE 53
CNc1nc(SCc2ccc(C)cc2)nc2c1CCCC2	Measles CPE 57, CYP2C9 inhib 73, CYP2C19 inh 96
Cc1ccc2cc(C(c3nnnn3C(C)(C)C)N3CCCCCC3)c(=O)[nH]c2c1 (stereo unspecified)	CYP2C9 inhib 65
COc1ccc(C(=O)Nc2ccccc2C(=O)NCCN2CCOCC2)cc1	none
COCC(C)NS(=O)(=O)c1ccc(OC)cc1 (stereo unspecified)	CYP2C19 inh 61
Cc1ccc(CN2CCS(=O)(=O)CC2)cc1	CYP2C19 inh 66
CN(CC(=O)O/N=C(\N)c1cccc([N+](=O)[O-])c1)S(=O)(=O)c1ccccc1	CYP2C19 inh 58.6
COc1ccc2c(C)cc(N3CCOCC3)nc2c1	none
O=[N+]([O-])c1cc(S(=O)(=O)Nc2ccccc2)ccc1-n1nnc2ccccc21	CYP2C9 inhib 72, CYP2C19 inh 51
COc1ccc2cc(CCNC(=O)c3cccs3)c(=O)[nH]c2c1	none (no result: CYP2C9 inhib, CYP2C19 inh, CYP2C9 act, CYP2C19 act)
Cc1noc(C)c1COc1ccc(C(=O)OCC(=O)NC2CCCCC2C)cc1 (stereo unspecified)	CYP2C9 inhib 59
Cc1ccc(NC(=O)c2cccc(N3C(=O)C4C5CCC(C5)C4C3=O)c2)c(C)c1 (stereo unspecified)	none (no result: CYP2C9 inhib, CYP2C19 inh, CYP2C9 act, CYP2C19 act)
COCC(C)n1c(SCc2nc(N)nc(Nc3ccccc3C)n2)nc2ccccc2c1=O (stereo unspecified)	CYP2C9 inhib 95, CYP2C19 inh 74
COCCNS(=O)(=O)c1cc(OC)c(Cl)cc1Cl	CYP2C19 inh 68
COc1ccc2[nH]c(=O)c(CN(C(=O)c3ccccn3)C3CCCCC3)cc2c1	CYP2C9 inhib 63
CCCC(=O)N1CC(=O)Nc2ccc(F)cc2C1c1ccccc1 (stereo unspecified)	none
NC(=O)c1ncc(C(F)(F)F)cc1Oc1cccc(C(F)(F)F)c1	CYP2C19 inh 93
CN(C)c1oc(-c2ccco2)nc1C#N	none
CCOC(=O)C1CCN(C(=O)c2ccc(Br)o2)CC1	CYP2C9 inhib 70, CYP2C19 inh 82
O=C1CCCC2=C1C(c1ccccc1)C1C(=O)c3ccccc3C1=N2 (stereo unspecified)	none (no result: CYP2C9 inhib, CYP2C19 inh, CYP2C9 act, CYP2C19 act)
CCc1ccc(-n2c(CSc3nnnn3-c3ccccc3)nc3ccccc3c2=O)cc1	none
COc1cccc(N(C(=O)Cn2nnc(-c3ccc(C)o3)n2)C(C(=O)NC(C)(C)C)c2cccs2)c1 (stereo unspecified)	none (no result: CYP2C9 inhib, CYP2C19 inh, CYP2C9 act, CYP2C19 act)
CSc1nsc(/C=C/Nc2ccc(Cl)cc2)c1C#N	none
COc1cccc(C2CC(c3ccccc3OC)n3nc(N)nc3N2)c1 (stereo unspecified)	CYP2C19 inh 63
COC(=O)CSC1=C(C#N)C(=O)NC(c2ccccc2)S1 (stereo unspecified)	CYP2C9 inhib 92, CYP2C19 inh 58
CCOC(=O)c1ccccc1NC(=O)c1ccccc1NS(C)(=O)=O	CYP2C9 inhib 74, CYP2C19 inh 55
COc1ccccc1S(=O)(=O)Nc1ccc2cn[nH]c2c1	none (no result: CYP2C9 inhib, CYP2C19 inh, CYP2C9 act, CYP2C19 act)
CCCc1cc(=O)[nH]c(SCC(=O)N2CCN(S(=O)(=O)c3ccc4ccccc4c3)CC2)n1	none (no result: CYP2C9 inhib, CYP2C19 inh, CYP2C9 act, CYP2C19 act)
COC(=O)COc1ccc(S(=O)(=O)NCc2cccnc2)cc1	none
Cc1ccc2ccc(C(Nc3ccccn3)c3ccccc3)c(O)c2n1 (stereo unspecified)	CYP2C9 inhib 94, CYP2C19 inh 75
CC(C)(C)Cc1nnc(NS(=O)(=O)c2ccc(F)cc2)s1	none
O=C(OCCNC(=O)c1ccc2ccccc2n1)c1cccnc1	CYP2C9 inhib 66.4, CYP2C19 inh 89.6
O=C(OCc1c(Cl)nc2sccn12)c1cc2c(s1)CCCC2	none
COc1ccc(NC(=O)CN(C2CCCCC2)S(C)(=O)=O)cc1OC	CYP2C19 inh 50
Cc1ccc(C(=O)N2CCN(c3cccc(Cl)c3)CC2)cc1C	CYP2C19 inh 70.7
Cc1ccc(Cn2c(SC3CCOC3=O)nc3ccccc3c2=O)cc1 (stereo unspecified)	none (no result: CYP2C9 inhib, CYP2C19 inh, CYP2C9 act, CYP2C19 act)
O=C(CSc1nnc(CNC(=O)c2ccccc2F)o1)c1ccc(Cl)cc1	CYP2C9 inhib 54
COc1ccc(CNC(=O)c2cc(C3CC3)on2)cc1	CYP2C19 inh 81.4
COC(=O)CSc1nc(SCc2ccc(C)cc2)nc2c1CCCC2	CYP2C9 inhib 97, CYP2C19 inh 95
O=C(NCc1ccccc1)c1cccc(S(=O)(=O)N2CCOCC2)c1	none
O=C(Cc1ccc(Br)cc1)N1CCCCCC1	CYP2C19 inh 53
COC(=O)Cn1c(=O)sc2ccccc21	none
CCOC(=O)c1c(-c2ccco2)csc1NC(=O)CSc1nnc(N)s1	CYP2C9 inhib 57
COc1ccc(CNC(=O)c2ccc(C)o2)cc1	none (no result: CYP2C9 inhib, CYP2C19 inh, CYP2C9 act, CYP2C19 act)
CC(=Nc1ccccc1)C1=C(O)CCCC1=O	none (no result: CYP2C9 inhib, CYP2C19 inh, CYP2C9 act, CYP2C19 act)
Brc1cccc(OCCn2ccnc2)c1	CYP2C9 inhib 64, CYP2C19 inh 93
CCOC(=O)c1c(C)c(C(=O)Nc2cc(OC)ccc2OC)c(C)n1CC	CYP2C19 inh 60.6
COc1ccc2cc(CN(Cc3cccnc3)S(=O)(=O)c3ccccc3)c(=O)[nH]c2c1	none
COc1cccc(N2CC(C(=O)NC3CCCCC3)CC2=O)c1 (stereo unspecified)	CYP2C9 act 2.3
O=C(CCNC(=O)c1ccco1)NCc1ccccc1	none
COC(=O)CSc1snnc1-c1ccc(Cl)cc1Cl	CYP2C19 inh 77
CC(OC(=O)c1snc(C(=O)NC2CCCCC2)c1N)C(=O)NC(C)(C)C (stereo unspecified)	none (no result: CYP2C9 inhib, CYP2C19 inh, CYP2C9 act, CYP2C19 act)
Cc1ccc(S(=O)(=O)CCc2nnc(NC(=O)c3cnccn3)s2)cc1	CYP2C9 inhib 51

Screening data (PubChem BioAssay)
